Data on 13 compounds can be found in PubChem BioAssay (Tox21).

Assay [1] in a line: qHTS assay to identify aromatase inhibitors - cell viability counter screen (AID 743084;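 also: cells stimulated with testosterone during compound exposure; nearly all actives have a fitted effect of over 55% in size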). (qHTS replaces the single test concentration by a dilution series.)
Assay [2] addresses Peroxisome proliferator-activated receptor gamma (Homo sapiens) (UniProt P37231). Briefly: qHTS assay to identify small molecule agonists of the peroxisome proliferator-activated receptor gamma (PPARg) signaling pathway (AID 743094; active = well fitted activation curve with a large enough effect in the signal ratio in the repeat runs, not every such curve was filed as active; the % refers to the signal ratio). In outline: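 Quantitative HTS agonist mode: stable HEK293H line with UAS-beta-lactamase reporter under PPARg control, 17 h compound exposure at 37C, fluorescence after 1 h FRET substrate loading at room temperature.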

Assay [3] can be described thus: qHTS assay for small molecule agonists of the antioxidant response element (ARE) signaling pathway (AID 743202; active = well fitted activation curve with a large enough effect in the signal ratio in the repeat runs, not every such curve was filed as active; the % refers to the signal ratio). In outline:
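Agonist mode reporter screen: HepG2 cells with ARE-controlled beta-lactamase are incubated with test compounds for 16 h at 37 C, and beta-lactamase activity is measured as fluorescence of cleaved B/G FRET substrate.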

The nature of assay [4]: qHTS assay for small molecule agonists of the antioxidant response element (ARE) signaling pathway - cell viability counter screen (AID 743203; calls by dose curve; also: nearly all actives have a fitted effect of over 55% in size). In outline:
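Seeded at 2,000 cells/well, ARE-bla HepG2 cells were incubated 5 hrs before compound addition. After 16 hrs of treatment at 37C with 5% CO2, CellTiter-Glo reagent was added and luminescence read 30 min later.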

The nature of assay [5]: qHTS assay for small molecule activators of the heat shock response signaling pathway - cell viability counter screen (AID 743209). Also: nearly all actives have a fitted effect of over 50% in size. Summed up:
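First, HSE-bla HeLa cells were seeded at 1500 cells/well and kept overnight at 37 C. Next, compounds were pinned in and incubated 5 h. After the FRET substrate step, CellTiter-Glo was added and luminescence read 30 min later.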

Assay [6] in a line: qHTS assay to identify small molecule agonists of the peroxisome proliferator-activated receptor delta (PPARd) signaling pathway - cell viability counter screen (AID 743211). Also: nearly all actives have a fitted effect of over 55% in size. In outline: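 Read-out: CellTiter-Glo luminescence, 30 min RT, measured in the same wells as the beta-lactamase reporter. Cells: GeneBLAzer PPAR delta UAS-bla HEK293H, 3000 cells/well, compound exposure 17 h at 37C.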

Assay [7] deals with Peroxisome proliferator-activated receptor delta (Homo sapiens) (UniProt Q03181). Briefly: qHTS assay to identify small molecule agonists of the peroxisome proliferator-activated receptor delta (PPARd) signaling pathway (AID 743212; calls by dose curve). Summed up: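 Quantitative high-throughput agonist screen in a HEK293H beta-lactamase reporter line under UAS control. Compounds in DMSO, at 37 C. Fluorescence read after 2 h with FRET substrate at room temperature.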
Chain of Peroxisome proliferator-activated receptor delta (Homo sapiens) (Q03181 whole entry, looked up): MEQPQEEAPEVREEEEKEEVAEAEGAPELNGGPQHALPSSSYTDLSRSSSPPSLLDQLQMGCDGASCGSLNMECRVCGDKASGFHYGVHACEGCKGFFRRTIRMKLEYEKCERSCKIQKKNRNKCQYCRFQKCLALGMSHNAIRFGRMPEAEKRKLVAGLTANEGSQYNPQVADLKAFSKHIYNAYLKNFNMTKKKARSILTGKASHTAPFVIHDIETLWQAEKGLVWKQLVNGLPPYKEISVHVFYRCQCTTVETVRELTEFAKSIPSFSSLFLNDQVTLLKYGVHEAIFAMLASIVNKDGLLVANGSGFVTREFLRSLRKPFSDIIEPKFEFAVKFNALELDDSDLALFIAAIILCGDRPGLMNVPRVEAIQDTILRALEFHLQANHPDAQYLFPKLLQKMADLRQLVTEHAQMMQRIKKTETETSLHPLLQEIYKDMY

Assay [8] is described as follows: qHTS assay to identify small molecule antagonists of the peroxisome proliferator-activated receptor delta (PPARd) signaling pathway - cell viability counter screen (AID 743213). Also: nearly all actives have a fitted effect of over 50% in size. Summed up: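 CellTiter-Glo was added to PPARd-bla HEK293H wells following 17 h compound treatment in the presence of 300 nM L165041. Luminescence was recorded after 30 min at room temperature.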

The target of assay [9] is Peroxisome proliferator-activated receptor delta (Homo sapiens) (UniProt Q03181). Briefly: qHTS assay to identify small molecule antagonists of the peroxisome proliferator-activated receptor delta (PPARd) signaling pathway (AID 743215; active = well fitted inhibition curve with a large enough effect in the signal ratio in the repeat runs, not every such curve was filed as active; the % refers to the signal ratio;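 also: cells stimulated with agonist L165041 at 300 nM final during compound exposure; series mostly up to about 62 µM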). In outline:
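Inhibition of L165041-driven (300 nM final) PPARd signaling is scored in HEK293H UAS-bla cells. Exposure lasts 17 h at 37 C; beta-lactamase activity is then read by FRET substrate fluorescence after 2 h at room temperature.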

Assay [10] concerns the target Vitamin D3 receptor (Homo sapiens) (UniProt P11473). Briefly: qHTS assay to identify small molecule agonists of the vitamin D receptor (VDR) signaling pathway (AID 743222; calls by dose curve). In outline:
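Quantitative HTS agonist-mode screen: compounds in DMSO were pin-transferred onto VDR-bla cells and incubated 16 h at 37C, 5% CO2. Reporter activity was detected with LiveBLAzer B/G FRET substrate after 2 h at room temperature.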

A short description of assay [11]: qHTS assay to identify small molecule that activate the aryl hydrocarbon receptor (AhR) signaling pathway - cell viability counter screen (AID 743086).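 Also: HepG2 liver cells carrying the AhR DRE luciferase reporter; series mostly up to about 70 µM; nearly all actives have a fitted effect of over 45% in size.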 In outline:
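HepG2-AhR-luc (HG2L7.5c1) cells, 4000/well, treated 24 h at 37 C with compound; viability measured as CellTiter-Fluor fluorescence after 30 min in the same wells as the luciferase read.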

Assay [12] is described as follows: qHTS assay to identify small molecule antagonists of the peroxisome proliferator-activated receptor gamma (PPARg) signaling pathway - cell viability counter screen (AID 743194). Also: nearly all actives have a fitted effect of over 55% in size. Also: potency is read from the fitted curve at half-maximal effect. Summed up:
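Cytotoxicity counter screen in PPARg-bla HEK293H cells, same wells as reporter assay. Compounds plus 50 nM rosiglitazone (final) for 17 h at 37 C, then viability read by CellTiter-Glo luminescence.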

Assay [13] can be described thus: qHTS assay for small molecule activators of the heat shock response signaling pathway (AID 743210; active = well fitted activation curve with a large enough effect in the signal ratio in the repeat runs, with a control signal flat, not every such curve was filed as active; the % refers to the signal ratio;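 also: HeLa cells with beta-lactamase reporter driven by heat shock elements; series mostly up to about 63 µM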). Summed up:
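Quantitative high-throughput format using an engineered HeLa line in which heat shock response elements drive beta-lactamase; after 5 h with compound, cells received a B/G FRET substrate and fluorescence was read.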

Assay [14] concerns the target Bile acid receptor (Homo sapiens) (UniProt Q96RI1). Briefly: qHTS assay to identify small molecule agonists of the farnesoid-X-receptor (FXR) signaling pathway (AID 743220; active = well fitted activation curve with a large enough effect in the signal ratio in the repeat runs, not every such curve was filed as active; the % refers to the signal ratio). In outline: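 Beta-lactamase reporter under UAS control in GeneBLAzer FXR HEK 293T cells (5000/well) measured with LiveBLAzer FRET substrate after 2 h at room temperature. Compound exposure lasted 16 h at 37C.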

Assay [15] in a line: qHTS assay to identify small molecule antagonists of the farnesoid-X-receptor (FXR) signaling pathway - cell viability counter screen (AID 743221; active = well fitted cell-killing curve with a large enough effect in the repeat runs, not every such curve was filed as active; also: nearly all actives have a fitted effect of over 50% in size). Summed up:
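HEK 293T FXR-bla cells, 5 h pre-incubation; compound + CDCA 50 uM final, 16 h, 37 C; beta-lactamase FRET read first, then CellTiter-Glo luminescence, 30 min RT.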

Assay [16] has as its target Vitamin D3 receptor (Homo sapiens) (UniProt P11473). Briefly: qHTS assay to identify small molecule antagonists of the vitamin D receptor (VDR) signaling pathway (AID 743223; active = well fitted inhibition curve with a large enough effect in the signal ratio in the repeat runs, not every such curve was filed as active; the % refers to the signal ratio). Summed up:
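Beta-lactamase reporter read-out: FRET substrate fluorescence after 2 h at room temperature, following 16 h exposure of VDR-bla cells to test compound plus 3 nM (final) 1alpha,25-dihydroxyvitamin D3 agonist at 37C.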

The nature of assay [17]: qHTS assay to identify small molecule agonists of the farnesoid-X-receptor (FXR) signaling pathway - cell viability counter screen (AID 743218). Also: nearly all actives have a fitted effect of over 45% in size. In outline:
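Cytotoxicity counter-screen run in parallel, same wells: FXR-UAS-bla HEK 293T cells dosed 16 h at 37 C, viability read by CellTiter-Glo luminescence after 30 min at room temperature.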

Assay [18] has as its target Peroxisome proliferator-activated receptor gamma (Homo sapiens) (UniProt P37231). Briefly: qHTS assay to identify small molecule antagonists of the peroxisome proliferator-activated receptor gamma (PPARg) signaling pathway (AID 743191; calls by dose curve; also: series mostly up to about 63 µM; nearly all actives have a fitted effect of over 30% in size). In outline: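 GeneBLAzer PPARg UAS-bla HEK293H cells, 5 h post-plating, exposed to compounds 17 h at 37C. LiveBLAzer B/G FRET substrate added for 1 h at room temperature; beta-lactamase reporter read by fluorescence intensity.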

Inconclusive results are not listed. Active and inactive are the calls of the source. Unless noted, calls follow the shape of the dose curve; as a rule, active = well fitted curve in the direction sought with a large enough effect in the repeat runs; inconclusive = weak or mixed curves; inactive = no such curve, though single readings can be large; an effect the other way counts as inactive or inconclusive.

Chain of Vitamin D3 receptor (Homo sapiens) (P11473 whole entry, looked up): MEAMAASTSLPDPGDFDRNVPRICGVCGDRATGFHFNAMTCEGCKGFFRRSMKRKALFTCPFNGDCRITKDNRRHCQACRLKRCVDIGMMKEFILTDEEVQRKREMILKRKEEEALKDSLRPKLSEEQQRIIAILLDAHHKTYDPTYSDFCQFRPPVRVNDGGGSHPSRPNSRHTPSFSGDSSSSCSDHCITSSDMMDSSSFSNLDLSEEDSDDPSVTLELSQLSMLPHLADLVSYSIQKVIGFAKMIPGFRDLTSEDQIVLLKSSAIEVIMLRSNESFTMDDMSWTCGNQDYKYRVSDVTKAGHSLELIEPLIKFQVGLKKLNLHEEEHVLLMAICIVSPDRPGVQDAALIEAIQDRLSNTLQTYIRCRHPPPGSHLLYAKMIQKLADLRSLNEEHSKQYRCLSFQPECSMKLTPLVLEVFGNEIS
Chain of Peroxisome proliferator-activated receptor gamma (Homo sapiens) (P37231 whole entry, looked up): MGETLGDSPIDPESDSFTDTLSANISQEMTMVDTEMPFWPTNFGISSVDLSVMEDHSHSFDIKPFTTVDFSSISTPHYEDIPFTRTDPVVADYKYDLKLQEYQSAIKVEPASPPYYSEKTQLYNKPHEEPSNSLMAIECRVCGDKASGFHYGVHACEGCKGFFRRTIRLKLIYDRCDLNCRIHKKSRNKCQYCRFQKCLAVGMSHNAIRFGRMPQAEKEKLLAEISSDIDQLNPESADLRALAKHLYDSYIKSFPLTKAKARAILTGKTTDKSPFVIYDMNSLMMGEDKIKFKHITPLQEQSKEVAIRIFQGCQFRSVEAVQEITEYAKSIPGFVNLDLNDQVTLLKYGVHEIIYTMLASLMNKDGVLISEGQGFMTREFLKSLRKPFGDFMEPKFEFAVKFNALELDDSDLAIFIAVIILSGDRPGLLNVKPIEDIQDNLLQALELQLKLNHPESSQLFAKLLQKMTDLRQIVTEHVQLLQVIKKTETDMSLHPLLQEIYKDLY
Chain of Bile acid receptor (Homo sapiens) (Q96RI1 whole entry, looked up): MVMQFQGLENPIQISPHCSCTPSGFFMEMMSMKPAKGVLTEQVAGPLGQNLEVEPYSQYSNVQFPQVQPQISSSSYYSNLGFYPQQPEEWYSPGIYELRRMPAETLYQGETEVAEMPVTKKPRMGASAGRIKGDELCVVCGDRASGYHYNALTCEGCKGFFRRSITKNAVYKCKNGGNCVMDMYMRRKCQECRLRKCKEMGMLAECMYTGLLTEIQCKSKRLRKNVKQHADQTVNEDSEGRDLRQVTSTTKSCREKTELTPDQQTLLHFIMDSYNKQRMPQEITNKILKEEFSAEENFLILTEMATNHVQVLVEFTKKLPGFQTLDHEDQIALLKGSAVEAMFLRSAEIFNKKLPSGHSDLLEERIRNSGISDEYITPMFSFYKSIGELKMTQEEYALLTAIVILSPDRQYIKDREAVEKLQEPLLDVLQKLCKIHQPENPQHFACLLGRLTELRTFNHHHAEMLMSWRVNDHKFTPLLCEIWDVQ

Regarding `CCCCCCOC(=O)c1ccccc1O`, the Potency entry in assay [1], in assay [3], in assay [6] and in [8] was “inactive” in each case. For the same compound, the result in assay [2], in assay [4], in assay [5], in assay [7], in assay [9] and in assay [10] was inactive.

In the case of `CCCCC=O`, the Potency result in assay [11], in [12], in assay [3], in assay [6], in assay [8] and in [15] was “inactive” throughout. Also, the call in [4], in [5], in [13], in assay [14], in assay [10] and in assay [16] was inactive.

As for `O=C(O)Cc1cc(I)c(Oc2cc(I)c(O)c(I)c2)c(I)c1`, the Potency result in assay [1], in assay [6] and in assay [8] was “inactive” each time. In assay [12], the Potency was 19.1 µM (active). Further, in assay [5], the compound was called inactive.

Turning to `CN(C)N=Nc1ccccc1`, the Potency result in assay [11], in [12], in assay [3], in assay [6], in [8] and in assay [15] was “inactive” each time. Moreover, the result in assay [4], in [5], in assay [7], in [9], in assay [17] and in [10] was inactive. Also, the compound was classed as inactive in assay [16].

For the compound `CC(C)CCCC(C)NCCC(C)C` (stereo not given), the Potency result in assay [12], in assay [6], in assay [8] and in assay [15] was “inactive” in each case. For the same compound, the outcome in assay [4], in [5], in [13], in assay [7], in assay [9] and in [17] was inactive. In addition, the result in [10] and in assay [16] was inactive.

Regarding `CCCOc1ccccc1-c1nc2n[nH]nc2c(=O)[nH]1`, the Potency result in assay [1], in [3], in [6] and in assay [15] was “inactive” in each case. For the same compound, the outcome in assay [4], in [5], in [13], in assay [9] and in [14] was inactive.

Take `O=C1CC2(CCCC2)CC(=O)N1`: the Potency entry in assay [12], in assay [3], in assay [6], in [8] and in assay [15] was “inactive” each time. The result in [4], in [5], in assay [13], in assay [7], in assay [9] and in assay [17] was inactive. In addition, the compound was called inactive in assay [14], in assay [10] and in assay [16].

Take `CCCCCCCCCCCCI`: the Potency entry in assay [11], in assay [3], in [6] and in assay [8] was “inactive” in each case. Besides, the call in [4], in assay [13], in assay [17], in assay [14], in assay [10] and in assay [16] was inactive.

Regarding `CCCCCCCCC=O`, the Potency result in [11], in assay [3], in assay [8] and in assay [15] was “inactive” throughout. In addition, the call in assay [4], in [5] and in [13] was inactive.

On to `CCN1CCCC(OC(=O)C(c2ccccc2)c2ccccc2)C1` (stereo not given), for which the call in assay [18], in assay [4], in assay [5], in assay [13], in assay [9] and in assay [17] was inactive. Moreover, the Potency result in [12], in [3], in assay [6], in assay [8] and in assay [15] was “inactive” each time.

On to `Cc1c(C)n(CCN(C)C)c2ccc(C(=O)OCCN(C)C)cc12`, for which the Potency result in assay [1], in [12], in assay [6] and in [15] was “inactive” throughout. Further, the result in assay [18], in assay [4], in [13], in assay [9], in assay [17] and in assay [10] was inactive. The call in assay [16] was inactive.

Turning to `O=c1[nH]c(=O)n([C@H]2O[C@H](CO)[C@@H](O)[C@@H]2O)cc1/C=C\Br`, the Potency result in assay [3], in assay [6], in [8] and in assay [15] was “inactive” each time. Further, the compound was called inactive in [4], in assay [5], in assay [7] and in [9].

For `CC1(C)OC(=O)Nc2ccc(Br)cc21`, the Potency entry in assay [12], in [3], in assay [6], in assay [8] and in [15] was “inactive” each time. Besides, the result in assay [4], in [13], in [7], in assay [9], in [17] and in assay [14] was inactive. Moreover, the call in [10] and in assay [16] was inactive.
